Epigenetic derep – epigenetic control regulation, reporter derepression; actives 0.2% (n = 280,000); Potency, µM (doses to about 53.9 µM), for the others: top-dose GFP activation, actives largely listed as activators; murine LDR cells, GFP reporter derepression, 30 h; note: % of control where 0% means no effect; nearly all actives have a fitted effect of over 60% in size
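In this reporter-derepression format, murine cells bearing a silenced integrated CMV-GFP locus incubate with test compound (30 h, 37 C), then are washed and imaged; fluorescent objects of 20–120 um count as induced cells.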
Sfp inh – Sfp phosphopantetheinyl transferase inhibition; Biochemical Sfp PPTase activity, qHTS; Q9F4F7; AID 1490; actives 3.5% (n = 310,000); Potency, µM, for inactives: largest response in the series, negative = inhibition, actives largely listed as inhibitors;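 note: the enzyme is Sfp with the accession as filed and its product quenches rhodamine fluorescence; 0% = enzyme reaction without inhibitor and -100% = no enzyme wells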
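With Hepes-Na pH 7.6 buffer containing 10 mM MgCl2, Sfp (15 nM) modified BHQ-2-YbbR (12.5 uM) using rhodamine-CoA (5 uM). Two reads 30 minutes apart at 525/598 nm yielded each well's rate.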
NPSR antag – blocks cAMP signaling of the human neuropeptide S receptor; CHO-NPSR cells, cAMP TR-FRET, antagonist mode; Potency, µM (series often up to 38.3 µM), without a hit: at the highest dose activity change, negative = inhibition, actives largely listed as inhibitors; Q6W5P4; actives 1% (n = 220,000); note: % is set by controls: 0 for no effect and ±100 for the full control effect; nearly all actives have a fitted effect of over 50% in size
Target sequence (Q6W5P4 whole entry, looked up): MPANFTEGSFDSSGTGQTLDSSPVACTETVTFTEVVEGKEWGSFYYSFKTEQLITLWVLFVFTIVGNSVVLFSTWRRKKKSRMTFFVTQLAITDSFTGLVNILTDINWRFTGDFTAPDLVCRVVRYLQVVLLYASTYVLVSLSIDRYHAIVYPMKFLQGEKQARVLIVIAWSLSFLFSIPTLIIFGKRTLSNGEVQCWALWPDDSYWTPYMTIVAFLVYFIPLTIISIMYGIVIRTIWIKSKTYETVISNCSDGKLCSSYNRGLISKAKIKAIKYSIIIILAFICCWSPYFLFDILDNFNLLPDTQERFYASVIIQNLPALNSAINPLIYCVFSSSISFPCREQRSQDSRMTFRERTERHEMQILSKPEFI
IMPase Li cell – cell-permeable IMPase inhibitors with lithium potentiation; AID 1457; CHO-M1 cells, IP1 TR-FRET (IP-One), carbachol + lithium; actives 0.35% (n = 210,000); Potency, µM (titrated, usually from 59.4 µM), for inactives: top-dose activity, negative = IMPase inhibition, most hits filed as inhibitors;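 note: IP1 builds up when IMPase is blocked and the TR-FRET signal falls; plate controls were basal vehicle for no effect and high inhibitor control for full effect; nearly all actives have a fitted effect of over 50% in size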
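CHO-M1, 2000 cells/well, 16–30 h culture; cpd + low Li+, 30 min 37C; lysis with d2-IP1/Eu-anti-IP1 Ab, 10 min RT; TR-FRET 665/620 ratio and 620 channel; AC50 via Hill.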
KAT2A inh – GCN5L2 (KAT2A) acetyltransferase inhibition; GCN5L2 HAT assay, ThioGlo1 CoA-SH fluorescence; Potency, µM (doses to about 58.9 µM), for inactives: at the highest dose activity change, negative = inhibition, usual class: inhibitors; Q92830; actives 0.21% (n = 390,000); note: % is set by controls: 0 for no effect and ±100 for the full control effect
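GCN5L2 (20 nM) in 50mM HEPES pH 7.5, 0.1mM EDTA, 0.01% Tween-20 preincubated 15 min with compounds at room temperature. Reaction started with H3(1-25) 75uM, acetyl-CoA 70uM, ThioGlo1 50uM; CoA-thiol fluorescence (Ex340/Em540) read at 0 and 20 min.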
JMJD2E inh – blocks human JMJD2E demethylase activity. actives 1.6% (n = 230,000). JMJD2E catalytic domain, FDH-coupled NADH fluorescence (FDH is formaldehyde dehydrogenase). Potency, µM (highest dose often 57.1 µM), without a hit: at the highest dose activity change, negative = inhibition, usual class: inhibitors. B2RXH2; active = well fitted inhibition curve with a large enough effect, not every such curve was filed as active; inconclusive = small, poorly fitted or top-dose-only effect, or another doubt; inactive = no such curve, though single readings can be large or run the other way;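 note: 0% = wells with enzyme and -100% = buffer wells without enzyme; nearly all actives have a fitted effect of over 50% in size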
Target sequence (B2RXH2 1-337 limits assumed): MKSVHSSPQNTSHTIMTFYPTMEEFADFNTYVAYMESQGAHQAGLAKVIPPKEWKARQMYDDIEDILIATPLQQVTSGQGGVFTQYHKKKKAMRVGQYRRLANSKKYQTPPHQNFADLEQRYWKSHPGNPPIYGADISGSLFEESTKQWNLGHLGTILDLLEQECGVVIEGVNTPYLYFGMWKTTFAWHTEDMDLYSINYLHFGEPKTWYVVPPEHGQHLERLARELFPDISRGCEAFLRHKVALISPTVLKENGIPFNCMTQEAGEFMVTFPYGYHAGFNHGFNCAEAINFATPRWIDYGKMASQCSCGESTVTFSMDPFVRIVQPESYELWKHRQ
* hit, by the source's call; ? = inconclusive; nt = no result given; [ ] = remark or other dose. Only some compounds are listed: those with a hit (about 3.6% of all), similar ones and a draw of the others. Unless noted, calls come from the whole dose curve; as a rule, active = well fitted curve in the direction sought with a large enough effect; inconclusive = small, poorly fitted or top-dose-only effect, or another doubt; inactive = no such curve, though single readings can be large; an effect the other way counts as inactive or inconclusive. Potency is the fitted concentration of half-maximal effect.

SMILES | Epigenetic derep | Sfp inh | NPSR antag | IMPase Li cell | KAT2A inh | JMJD2E inh
COc1c2c(cc3c1C(CC(O)Cc1ccccc1)N(C)CC3)OCO2 (stereo unspecified) | nt | -2.6% | nt | nt | 1.7% | nt
CCOC(=O)/C=C/CCCC=O | 3.4% | 3.2% | nt | 6.3% | nt | -0.8%
O=C1C=CC2(OCCCO2)C(Br)=C1 | 0.0%[10.1 µM] | 12.7% | nt | nt | nt | nt
O=C1COc2ccc(N3C(=O)C=CC3=O)cc2N1 | -7.7% | 3.98µM* | ? | 38.4% | ? | 0.5%
c1ccc(-c2nn[nH]n2)cc1 | 1.1% | 18.7% | 11.6% | nt | 2.2% | 5.7%
CCOC(=O)c1c(-c2ccccc2)csc1NC(=O)C1CCCO1 (stereo unspecified) | 0.0% | 31.6µM* | ? | 10.2%[38.3 µM] | -7.5% | ?
CC(=O)c1ccc(O[C@@H]2O[C@H](CO)[C@@H](O)[C@H](O)[C@H]2O)cc1 | nt | nt | nt | nt | -2.1% | nt
CC(C)OC(=O)CSc1nnc(Cc2ccccc2)n1Cc1ccco1 | 3.3% | 22.4µM* | 1.0%[46.1 µM] | 39.4%[38.3 µM] | -3.5% | 7.6%
Cc1ccc(S(=O)(=O)c2c(N)n(/N=C/c3ccco3)c3nc4ccccc4nc23)cc1 | 0.1% | -28.0% | -29.8%[46.1 µM] | -5.5%[38.3 µM] | -7.7% | ?
CCOC(=O)OCC1OC(c2ccccc2)C=CC1Oc1ccc(F)cc1C (stereo unspecified) | 5.7%[10.1 µM] | 5.1% | nt | nt | nt | nt
COc1ccc(NC(=O)C(C)N2CCN(C)CC2)cc1 (stereo unspecified) | nt | 63.1µM* | nt | nt | 1.1% | nt
NC(N)=N/N=C/c1ccccc1 | -12.7% | 8.2% | 5.3%[46.1 µM] | 21.3%[38.3 µM] | -0.8% | 11.5%
Oc1ccc(-c2ccccc2)cc1CN1CCCCCC1 | nt | 89.1µM* | nt | nt | 0.0% | nt
Cc1ccccc1C(=O)Nc1nc(=S)ss1 | 0.0% | 22.4µM* | 4.3%[46.1 µM] | 4.3%[38.3 µM] | ? | -0.1%
COc1cccc([C@@H]2Oc3ccc(Br)cc3C(=O)[C@H]2OC(=O)NS(=O)(=O)c2ccc(F)cc2)c1 | 2.2% | -5.3% | nt | 6.3% | nt | 2.7%
Cc1ccc(N2C(N)=C(C#N)C(c3cccs3)C3=C2CC(C)(C)CC3=O)cc1 (stereo unspecified) | -2.8% | -25.0% | -24.5%[46.1 µM] | 35.7%[38.3 µM] | 0.3% | ?
NC(Cc1ccccc1)=NCC(=O)O | nt | nt | nt | 0.4% | nt | nt
O=C(COc1cccnc1[N+](=O)[O-])Nc1c(Cl)cccc1Cl | nt | nt | nt | nt | -2.6% | nt
O=c1c(O)c(-c2cccc(O)c2)oc2ccccc12 | 0.5% | 44.7µM* | nt | 19.8% | nt | ?
CCCCC=O | nt | nt | nt | -12.3% | nt | nt
Cn1ccnc1Sc1nc2ccccc2nc1NS(=O)(=O)c1ccccc1 | 6.6% | 50.1µM* | -12.7%[46.1 µM] | ? | -13.6% | ?
Cc1ccc2sc(C)[n+](CCCS(=O)(=O)[O-])c2c1 | 0.1% | 2.82µM* | 20.4% | 5.7% | -2.0% | -4.1%
C#CCCCC(=S)Nc1ccccc1 | 2.9% | 4.2% | nt | -10.4% | nt | -0.6%
Cc1cccc(Cn2c(=O)n(Cc3ccc4c(c3)OCO4)c(=O)c3oc4ccccc4c32)c1 | 2.2% | nt | nt | nt | -1.4% | nt
Cc1ccc2c(c1)sc(C)[n+]2CCCS(=O)(=O)[O-] | 3.7% | 1µM* | 17.7% | -2.4% | -9.2% | -3.9%
SMILES | Epigenetic derep | Sfp inh | NPSR antag | IMPase Li cell | KAT2A inh | JMJD2E inh
CC(=O)N1N=C(c2ccccc2)CC1c1ccc(F)cc1 (stereo unspecified) | nt | 12.7% | nt | nt | -5.2% | nt
COc1cccc(/C=C2/NC(=O)N(CC(=O)Nc3ccc(C)cc3)C2=O)c1OCc1cccc(C(=O)O)c1 | nt | ? | nt | nt | -25.7% | nt
Fc1cccc(/C=C2\CCCC3=C2NC(=S)NC3c2cccc(F)c2)c1 (stereo unspecified) | -0.3% | ? | ? | nt | -2.1% | -7.5%
S=c1[nH]c2ccc(Cl)cc2s1 | 1.1% | -3.8% | ? | nt | ? | 7.94µM*
CC(C)(C)c1ccc(S(=O)(=O)c2cnc(SCC(=O)Nc3ccc(F)c(Cl)c3)[nH]c2=O)cc1 | 0.0% | nt | nt | nt | 28.2µM* | nt
COc1ccc(CCn2nnnc2C2(c3ccc(C)cc3)CC2)cc1 | nt | nt | nt | nt | -18.0% | nt
Cc1ccc(N2CCN(Cc3nnc(-c4ccccc4F)o3)CC2)c(C)c1 | -2.2% | nt | nt | nt | 2.8% | nt
O=C(CSc1nc(-c2ccccc2)nc2c1Cc1ccccc1O2)N1CCCCC1 | -2.9% | nt | nt | nt | -0.1% | nt
N#CC1=C(N)NC(=S)C(C(N)=O)C1c1ccc([N+](=O)[O-])cc1 (stereo unspecified) | 0.3% | 1µM* | 4.5% | 4.8% | -9.2% | ?
O=C(Cc1cccs1)NCCN1CCOCC1 | -1.9% | -13.4% | 13.3% | 11.2% | 0.9% | -12.2%
O=c1c2ccccc2nc2n1CCCCC2 | -1.1% | 21.1% | -0.6%[46.1 µM] | 13.8%[38.3 µM] | -3.3% | -2.5%
CCN(C(=O)c1coc(=O)c(Br)c1)c1ccc2c(c1)OCO2 | 0.0% | 44.7µM* | -23.9%[46.1 µM] | 6.7%[38.3 µM] | -8.2% | ?
COC(=O)c1sccc1-c1ccc(/C=N/OC(=O)c2ccccc2)o1 | 7.9% | 50.1µM* | ? | -21.1%[38.3 µM] | -5.5% | ?
O=C(O)COc1ccc2ccccc2c1 | nt | 3.5% | nt | nt | -3.2% | nt
COC(=O)/C=C1/SC(=NC(=O)c2ccc(F)cc2)NC1=O | 1.5% | 28.2µM* | ? | nt | 0.9% | -10.1%
C=CCSc1nc2ccccc2n1C(=O)/C=C/c1cc(OC)c(OC)c(OC)c1 | ? | -14.9% | 2.51µM* | 27.5%[38.3 µM] | -21.1% | -7.1%
C=CCN=C1NN=C(c2ccc3c(c2)OCCO3)CS1 | -1.8% | 1.1% | -18.5% | 19.1% | -7.5% | ?
Cc1ccc(NC(=O)C(C)S)cc1 (stereo unspecified) | 3.4% | 39.8µM* | -2.0% | nt | ? | -11.6%
C[C@](N)(C(=O)O)c1ccc(-c2nn[nH]n2)cc1 | -1.1% | 28.2µM* | nt | 2.7% | -2.0% | -26.5%
CCSc1nc2ccccc2n1C(=O)/C=C/c1ccc(OC)c(OC)c1 | -1.6% | 56.2µM* | -59.0% | 18.7% | -9.1% | ?
CCOc1ccc(N2C(=O)/C(=C/c3ccco3)N(C)C2=S)cc1 | 3.9% | 39.8µM* | -7.2%[46.1 µM] | 2.6% | 18.0% | -11.7%
